Our source for the binding signal values is PMC10668032, “Altered binding affinity of SIX1-Q177R correlates with enhanced WNT5A and WNT pathway effector expression in Wilms tumor”.

Whole data set: some 33,000 sequences, median “e-score” near -0.05, cut for the highest 2% near 0.38. The sample as a whole holds a higher share of the highest values than the screen did.

This assay addresses T1, SIX1-Q177R homeodomain (human, UniProt Q15475 108-198, Q177R).
T1 sequence: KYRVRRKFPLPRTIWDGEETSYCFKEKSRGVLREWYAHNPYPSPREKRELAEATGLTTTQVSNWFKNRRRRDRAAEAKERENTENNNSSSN
Kind of assay: universal protein binding microarray; Universal all-10-mer PBM (8x60K, AMADID 030236), 300 nM GST-tagged protein, Alexa Fluor 488 anti-GST; buffer, salt, pH and temperature not stated (as in Berger); high values mean tight binding. The settings on record: protein: ivt; tags: N-terminal GST; dsDNA, one strand shown. The gist of the method: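 After in vitro transcription/translation, GST-tagged homeodomains were quantified against a recombinant GST standard curve by anti-GST western blot. They were then placed in duplicate at 300 nM final concentration on universal 'all 10-mer' protein binding microarrays of 8×60K format.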
Regarding AGAGTATC, the binding signal was 0.238 ± 0.0465 E-score.
As for CCCCGTGC, the binding signal came to 0.244 ± 0.0265 E-score.
The value for AGTGACAC was 0.469 ± 0.00575 E-score; that for CCGGGGAA was 0.18 ± 0.0043 E-score.
The value for AGGTATAA was 0.17 ± 0.0346 E-score; that for ACTGCCCG was 0.219 ± 0.00643 E-score; that for GGGATCGA was 0.257 ± 0.0548 E-score.
Turning to CGGTGTCA, the binding signal was 0.4918 ± 0.00175 E-score.
Then AGATACCC, with 0.278 ± 0.0188 E-score; and GCGTGTGA, with 0.347 ± 0.0138 E-score.
Turning to AGTGTTTC, the binding signal was found to be 0.299 ± 0.0238 E-score.
Consider GGACACGA, for which the binding signal is 0.356 ± 0.0172 E-score.
For CTTGTGTC, the binding signal stood at 0.168 ± 0.0605 E-score.
On to ACTGGGTG, for which the binding signal turned out to be 0.319 ± 0.0299 E-score.
The value for CACGAGTG was 0.317 ± 0.0328 E-score; that for CCCCTTAC was 0.245 ± 0.00846 E-score; that for GGGTAACA was 0.281 ± 0.0312 E-score.
Take GCAACACC: the binding signal turned out to be 0.4669 ± 0.000587 E-score.
On to GATTAACA, for which the binding signal came out at 0.162 ± 0.0238 E-score.
With CCGAACCG, the binding signal is 0.175 ± 0.0143 E-score.
Then ATTAACAC, with 0.416 ± 0.0363 E-score; and TGTCAAAA, with 0.198 ± 0.0336 E-score.
Turning to ACCCACCA, the binding signal came out at 0.2 ± 0.00308 E-score.
Then AGTAACAC, with 0.424 ± 0.0116 E-score; and AAGGTGTG, with 0.369 ± 0.0137 E-score; and GTCGTGCA, with 0.181 ± 0.0113 E-score.
The value for ACTGGCAC was 0.152 ± 0.00487 E-score; that for AGTGTGCC was 0.159 ± 0.0249 E-score; that for CGGTGACA was 0.248 ± 0.0377 E-score.
For ATCACACG, the binding signal is 0.318 ± 0.0128 E-score.
As to AGGTGACA, the binding signal was 0.251 ± 0.0589 E-score.
Then ACACTCGT, with 0.351 ± 0.0272 E-score.
ATGGAGTC: the binding signal was determined as 0.232 ± 0.0246 E-score.
The value for CTACACCC was 0.4824 ± 0.00332 E-score.
Then GGTGTCGA, with 0.4869 ± 0.00312 E-score.
As to ACGCGTCC, the binding signal came out at 0.174 ± 0.00808 E-score.
The value for ATCTACAC was 0.404 ± 0.0153 E-score; that for CACCTGGC was 0.152 ± 0.00727 E-score; that for AAGGACAC was 0.40482 ± 0.000361 E-score.
The value for ACGGGAGT was 0.186 ± 0.00625 E-score; that for CGGGGTAC was 0.224 ± 0.0106 E-score; that for ATCAGGTG was 0.224 ± 0.00902 E-score.
Take ACACTTGC: the binding signal was 0.363 ± 0.0273 E-score.
The value for CGTATCAC was 0.162 ± 0.023 E-score.
Consider CACCAGGC, for which the binding signal amounted to 0.336 ± 0.016 E-score.
Then ACTCGGCA, with 0.161 ± 0.0126 E-score; and ACAGTACA, with 0.203 ± 0.0245 E-score.
Then ATAACACA, with 0.2399 ± 0.00217 E-score; and ACCGCTAG, with 0.171 ± 0.0167 E-score.
Take GTGCGCAC: the binding signal was 0.175 ± 0.0735 E-score.
Then AGACACCG, with 0.468 ± 0.0126 E-score.
The value for CGTGTACA was 0.427 ± 0.00703 E-score; that for CGTGTTTA was 0.346 ± 0.0127 E-score; that for GCACGGTA was 0.165 ± 0.0341 E-score.
For ACTCCGGC, the binding signal turned out to be 0.233 ± 0.0256 E-score.
As for CACGCTGC, the binding signal was 0.293 ± 0.00561 E-score.
Then CCCGGACA, with 0.233 ± 0.00728 E-score.
The value for AGGGAGTA was 0.178 ± 0.0384 E-score; that for CCACCCCG was 0.246 ± 0.0156 E-score.
Then CGTGTGAG, with 0.276 ± 0.0289 E-score; and ACACTGTA, with 0.3506 ± 0.0019 E-score; and ACGATACC, with 0.3575 ± 0.00339 E-score.
On to AGAACACT, for which the binding signal worked out at 0.344 ± 0.0153 E-score.
As for ACACGAGT, the binding signal worked out at 0.4013 ± 0.00247 E-score.
The value for ATCGTGTG was 0.229 ± 0.0199 E-score; that for GGGTCACA was 0.202 ± 0.0391 E-score; that for ACACCGAG was 0.4783 ± 0.00449 E-score.
CACGCCGA: the binding signal came to 0.194 ± 0.0137 E-score.
Then GGAGGGTA, with 0.224 ± 0.0107 E-score; and ACCCGGCG, with 0.235 ± 0.0231 E-score; and ATCGGCAC, with 0.175 ± 0.0126 E-score.
With CACGTACG, the binding signal came out at 0.167 ± 0.0161 E-score.
Regarding TGACCCCA, the binding signal turned out to be 0.279 ± 0.0177 E-score.
In the case of CACTGCAC, the binding signal amounted to 0.223 ± 0.0117 E-score.
In the case of ACCCCGGA, the binding signal was 0.299 ± 0.00931 E-score.
The value for CACCGTTC was 0.3236 ± 0.00306 E-score; that for GTCAAACA was 0.1886 ± 0.00104 E-score.
Then GACACGAC, with 0.436 ± 0.00629 E-score.
In the case of ACACTTCT, the binding signal is 0.374 ± 0.0413 E-score.
The value for CACGTCAC was 0.16 ± 0.0113 E-score.
The value for CAGCACCG was 0.242 ± 0.0129 E-score; that for CGTGTTCC was 0.34 ± 0.0151 E-score.
Then ACGAGGGG, with 0.208 ± 0.0082 E-score.
Regarding CTTAACAC, the binding signal was found to be 0.435 ± 0.00897 E-score.
The value for ACACGTGA was 0.34 ± 0.0135 E-score; that for GGACACCA was 0.4831 ± 0.00245 E-score.
